Drawing on PubChem BioAssay (NCATS), this text covers outcome, Potency and max response for 1 compound.

The nature of assay [1]: qHTS for Inhibitors of Cell Surface uPA Generation: Validation Assay (AID 493164).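 Note: RAW 264.7 macrophage cells exposed to compound for 18 h; 0% is about no effect.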 Summed up:
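ATP-Lite luminescence read-out: ATP remains high when uPA activity-dependent LF translocation into the cytoplasm is blocked. RAW 264.7 cells, 18 h compound exposure at 37 C; 7-point titration, 2.45 nM to 38.3 uM final.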

A short description of assay [2]: Validation screen for small molecules that induce DNA re-replication in SW480 colon adenocarcinoma cells (AID 504364). Note: 0% is about no effect. Summed up: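 Image-based DNA content read-out: Hoechst stain 40 min, total nuclear fluorescence intensity (ex 405 nm, em 500-530 nm) after 48 h compound exposure of 250 SW480 cells/well at 37 C, 5% CO2, versus DMSO vehicle.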
The target in assay [3] is Peptidyl-prolyl cis-trans isomerase NIMA-interacting 1 (Homo sapiens) (UniProt Q13526). Kind of assay: qHTS Validation Assay to Find Inhibitors of Pin1 (AID 504536; active = well fitted inhibition curve with a large enough effect in the polarisation, with a control signal flat, not every such curve was filed as active; the % refers to the polarisation; note: potency is the fitted concentration of half-maximal effect). In short, it runs like this:
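Fluorescence polarization competition: compounds (titration) displace HiFluor-488-labeled Pin1-1b peptide from Pin1 (0.3 uM final) in pH 7.5 HEPES buffer with DTT, 10 min at room temperature; %Activity normalized to no-enzyme wells, curves fitted.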
Background: Quantitative high-throughput screening tests each substance at several concentrations.

Assay [4] addresses Phosphoglycerate kinase, glycosomal (Trypanosoma brucei brucei) (UniProt P07378). Kind of assay: qHTS Validation Assay to Find Inhibitors of Phosphoglycerate Kinase (AID 504547). Note: potency is the fitted concentration of half-maximal effect. In short, it runs like this:
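Compounds are pinned into the substrate/PGK mixture, and GAPDH (100nM final) is added to start the reaction by producing 1,3-BPG. After 60 minutes at room temperature, Kinase-Glo Plus is added and luminescence is measured 10 minutes later.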

For assay [5], the target named is Ubiquitin carboxyl-terminal hydrolase 1 (Homo sapiens) (UniProt O94782). Briefly: Inhibitors of USP1/UAF1: Pilot qHTS (AID 504865). Note: potency is the fitted concentration of half-maximal effect; nearly all actives have a fitted effect of over 35% in size. In short, it runs like this:
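In 50mM HEPES pH 7.8 containing 0.5mM EDTA, 1mM TCEP, 0.1 mg/ml BSA and 0.01% Tween-20, 1nM USP1/UAF1 is exposed to compound for 15 min, then Ub-Rho (150nM final) is added and fluorescence is read over time.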

Assay [6] concerns the target Voltage-gated inwardly rectifying potassium channel KCNH2 (Homo sapiens) (UniProt Q12809). Briefly: qHTS Assay for Small Molecule Inhibitors of the Human hERG Channel Activity (AID 588834).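 Note: top concentration of the series differs between compounds; % is set by controls: 0 for no effect and ±100 for the full control effect; lower thallium flux fluorescence means stronger hERG block; nearly all actives have a fitted effect of over 50% in size.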 Summed up: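 Step 1: BacMam hERG transduction of U2OS, 4 hrs RT. Step 2: overnight 37 °C, plate 2000 cells/well, 4 hr. Step 3: FluxOR load, compound 10 min, stimulate, read fluorescence.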

Assay [7] has as its target Glucagon-like peptide 1 receptor (Homo sapiens) (UniProt P43220). Briefly: qHTS of GLP-1 Receptor Agonists: LOPAC Validation (AID 624148).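 Note: 0% is about no effect; higher luminescence signal means agonism.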 Summed up: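 HEK293 cells stably co-expressing GLP-1R and a cAMP-responsive luciferase reporter, plated 12 hours before compound, then incubated 4-6 hr at 37 deg C. Luminescence read 12 min after detection reagent.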
Assay [8] in a line: qHTS of Nrf2 Activators: LOPAC Validation (AID 624149). Note: 0% is about no effect. Summed up:
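Luciferase signal from ARE activation, read with Steady-Glo after 30 min at room temperature. Compounds were pin-transferred onto AREc32_Fluc cells (1000/well, OPTI-MEM/5% FBS, seeded overnight) and left 24 hr at 37 deg C.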

A short description of assay [9]: HTS Assay for Allosteric Antagonists of the Human D2 Dopamine Receptor: Hit Validation in HTRF (AID 624455).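 Note: stable D1 dopamine receptor cell line scored for blocking the D1 response; % is set by controls: 0 for no effect and ±100 for the full control effect.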 Summed up: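 Inhibition of the D1-mediated response was measured by HTRF. Cells used were a line stably expressing the D1 dopamine receptor.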
In assay [10] the target is Arylsulfatase A (Homo sapiens) (UniProt P15289). Briefly: qHTS screen for enhancers of Arylsulfatase A (ASA1): LOPAC Validation Assay (AID 720538). Note: potency is the fitted concentration of half-maximal effect. In short, it runs like this: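 MLD patient fibroblasts (SV40, ASA-I179S), 1536-well; adhere 6 hrs; cpd 48h, 37 degree C, 5% CO2; pNCS 0.5mM final in lysis buffer, 14h RT; stop 1N NaOH final; fluor. Ex525/Em598.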
A short description of assay [11]: qHTS for compounds that reverse cellular toxicity of Amyloid beta (A-beta) peptide in yeast: LOPAC Validation Assay (AID 720559).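 Note: plate controls were DMSO for no effect and equimolar ferric chloride plus clioquinol rescue for full effect.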 Summed up:
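Medium dispensed, compounds pinned, A-beta yeast suspension added; plates held at 30 C for 48 hr; absorbance measured at 600 nm to gauge growth; values scaled between DMSO and FeCl3/clioquinol (equimolar) controls.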

Assay [12] can be described thus: qHTS for Activators of Parkin Expression: LOPAC Validation Assay (NLuc Reporter) (AID 720572). In short, it runs like this:
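NLuc signal, read 10 min after reagent and following a prior FLuc read, is normalized to DMSO (0) and positive controls (100%). Cells: neuronal Parkin-promoter coincidence reporter line; compounds tested 7-point, 24 h, 37 C, 5% CO2.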

Assay [13] is described as follows: qHTS for Activators of Parkin Expression: LOPAC Validation Assay (FLuc Reporter) (AID 720573). Summed up:
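Cells seeded, 24 h; compounds pinned, 7-pt dose response; 24 h at 37 C/5% CO2; volume reduced; FLuc reagent 10 min RT; luminescence read. Normalization: DMSO = 0, positive control = 100%.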

The target of assay [14] is Hexokinase-4 (Homo sapiens) + Glucokinase regulatory protein (Homo sapiens) (UniProt P35557+Q14397). Kind of assay: qHTS assay for inhibitors of recombinant human GCK-GKRP interaction: ADP-Glo assay (AID 743206).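 Note: plate controls were DMSO plus enzyme for no effect and no enzyme for full effect.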 In short, it runs like this:
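Pin-transferred compounds meet a 15 nM GST-GCK/15 nM FLAG-GKRP/2 uM S6P mix (dispense concentrations). ATP is then added to 0.4 mM final with 5 mM glucose, and the reaction runs 60 min at room temperature. ADP is quantified luminescently.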

Assay [15] can be described thus: qHTS Assay for Identifying Gametocytocidal Compounds (AID 743244).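 Note: % is set by controls: 0 for no effect and ±100 for the full control effect; actives lower the fluorescent signal which means gametocytes are killed.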 Particulars: P. falciparum 3D7 stage III-V gametocytes, alamarBlue, 72 h; max response: active compounds read low. In short, it runs like this: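 A resazurin-based viability read-out was applied to mature P. falciparum gametocytes: 72 h compound treatment, then 24 h dye incubation, with falling fluorescence signalling gametocytocidal effect.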

The nature of assay [16]: Natriuretic polypeptide receptor (hNpr1) antagonism - Pilot counterscreen GloSensor control cell line (AID 1347045; calls by dose curve; note: potency is the fitted concentration of half-maximal effect). Summed up: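 Control counterscreen: luciferase cGMP-biosensor HEK293 cells (no Npr1) received compound for 30 min at room temperature after GloSensor substrate loading. Luminescence was measured before and 20 min after soluble guanylyl cyclase activation by 50 uM nitroprusside.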
(In general: The purpose of a counterscreen is to sort out artefacts and off-target activity.)

Assay [17] in a line: NS1 protein of Zika virus - qHTS assay to identify small molecule inhibitors in human HEK 293 cells (AID 1347053).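 Note: series mostly up to about 46 µM; plate controls were infected untreated cells for no effect and uninfected cells for full effect; nearly all actives have a fitted effect of over 55% in size.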 In short, it runs like this: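 Readout was TR-FRET using paired anti-NS1 antibodies after 24 h infection of HEK 293 cells with ZIKV MR766 (MOI = 0.5). Compound preceded virus by 1 h; reduced signal reflects lower NS1 expression.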
The target of assay [18] is T1, Tyrosine-protein phosphatase non-receptor type substrate 1 (Homo sapiens) + Leukocyte surface antigen CD47 (Homo sapiens) (UniProt P78324+Q08722). Kind of assay: CD47-SIRPalpha protein protein interaction - LANCE assay qHTS validation (AID 1347057; active = well fitted curve in the direction sought with a large enough effect in the signal ratio, with a control signal flat, not every such curve was filed as active; the % refers to the signal ratio; note: series mostly up to about 38 µM; 0% is about no effect). Summed up:
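Inhibition of soluble CD47/SIRPalpha ectodomain association by titrated compounds, measured as 665/615 nm time-resolved FRET ratio after sequential 30 min room-temperature incubations.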
A general note: TR-FRET usually uses a lanthanide donor and a delayed reading to cut background.

Assay [19] deals with T1, Tyrosine-protein phosphatase non-receptor type substrate 1 (Homo sapiens) + Leukocyte surface antigen CD47 (Homo sapiens). Kind of assay: CD47-SIRPalpha protein protein interaction - Alpha assay qHTS validation (AID 1347059).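 Note: bead proximity luminescence from CD47 binding SIRPalpha after compound preincubation with SIRPalpha; potency is the fitted concentration of half-maximal effect.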 Summed up: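 SIRPalpha-biotin 25 nM + cpd, 30 min RT, dark; add CD47-His 12.5 nM, 30 min; add Ni-NTA/SAV beads 10 ug/mL, 30 min; AlphaScreen. Buffer PBS pH 7.4 + 0.05% IGEPAL CA-630. Non-biotinylated SIRPalpha as control inhibitor.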

In assay [20] the target is Parathyroid hormone/parathyroid hormone-related peptide receptor (Homo sapiens) (UniProt Q03431). Kind of assay: qHTS for PTHR1 Agonists: Optimization Screen against the NCGC LOPAC library (AID 1347079).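 Note: GloSensor cAMP luminescence in HEK-293 GP2 cells expressing human PTHR1 with IBMX; 0% is about no effect.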 In short, it runs like this:
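HEK-293 GP2 cells, PTHR1 + GloSensor cAMP; 3000 cells/well, o/n. Luciferin + IBMX 0.5mM each (stock), 1 hr 37C. Cpd titration, 1 hr 37C. Lum after 15 min RT. Ctrl M-PTH(1-15) top 10uM.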

Assay [21] addresses N-terminal Xaa-Pro-Lys N-methyltransferase 1 (Homo sapiens) (UniProt Q9BV86). Kind of assay: qHTS Assay for Inhibitors of N-terminal methyltransferase 1 (NTMT1): LOPAC validation of the NTMT1 SAHH-coupled ThioGlo3 Assay (AID 1347143).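 Note: SAH from peptide methylation measured as thiol fluorescence via SAHH coupling and ThioGlo3; potency is the fitted concentration of half-maximal effect; nearly all actives have a fitted effect of over 70% in size.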 In short, it runs like this: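 Steps: dispense 125nM NTMT1; pin-transfer test compounds at several concentrations, with 1uM RCC1-6 peptide as control; incubate 1 min; start with reagent holding 100uM SAM, 10uM SAHH, 15uM ThioGlo3; read at 0 and 30 min.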

A number with no mark means an inactive call. Results filed as inconclusive are left out. Calls of active or inactive are those of the source. Unless noted, calls come from the whole dose curve; as a rule, active = well fitted curve in the direction sought with a large enough effect; inconclusive = small, poorly fitted or top-dose-only effect, or another doubt; inactive = no such curve, though single readings can be large; an effect the other way counts as inactive or inconclusive.

T1 sequence (P78324 whole entry, looked up, the tested form may be a part): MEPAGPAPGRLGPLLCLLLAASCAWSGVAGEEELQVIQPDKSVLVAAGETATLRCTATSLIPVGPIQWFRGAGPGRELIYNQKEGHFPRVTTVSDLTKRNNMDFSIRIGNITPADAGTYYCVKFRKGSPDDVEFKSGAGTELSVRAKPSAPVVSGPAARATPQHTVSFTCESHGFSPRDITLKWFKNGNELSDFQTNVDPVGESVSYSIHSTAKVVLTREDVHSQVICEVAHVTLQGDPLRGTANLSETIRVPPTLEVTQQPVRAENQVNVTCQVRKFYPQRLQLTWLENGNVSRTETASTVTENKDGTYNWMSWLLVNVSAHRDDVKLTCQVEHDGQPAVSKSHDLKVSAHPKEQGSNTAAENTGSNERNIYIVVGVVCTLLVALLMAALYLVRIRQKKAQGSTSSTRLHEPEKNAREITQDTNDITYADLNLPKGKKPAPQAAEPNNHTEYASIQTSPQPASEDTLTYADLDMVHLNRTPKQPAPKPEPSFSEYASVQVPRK
T1 sequence (Q08722 whole entry, looked up, the tested form may be a part): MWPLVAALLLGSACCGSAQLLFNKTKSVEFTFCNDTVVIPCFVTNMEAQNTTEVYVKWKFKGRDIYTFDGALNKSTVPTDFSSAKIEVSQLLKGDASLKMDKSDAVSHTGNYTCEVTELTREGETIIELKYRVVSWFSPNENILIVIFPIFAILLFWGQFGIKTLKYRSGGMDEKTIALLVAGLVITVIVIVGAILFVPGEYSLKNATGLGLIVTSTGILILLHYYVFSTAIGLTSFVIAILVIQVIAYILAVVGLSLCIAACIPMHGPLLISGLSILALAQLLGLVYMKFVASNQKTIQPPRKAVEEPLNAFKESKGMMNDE
Sequence of Peptidyl-prolyl cis-trans isomerase NIMA-interacting 1 (Homo sapiens) (Q13526 whole entry, looked up): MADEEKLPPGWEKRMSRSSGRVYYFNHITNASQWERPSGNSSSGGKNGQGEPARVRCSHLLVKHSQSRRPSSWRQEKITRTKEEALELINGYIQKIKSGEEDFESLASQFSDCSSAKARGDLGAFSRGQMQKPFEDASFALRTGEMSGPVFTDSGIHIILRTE
Sequence of Ubiquitin carboxyl-terminal hydrolase 1 (Homo sapiens) (O94782 whole entry, looked up): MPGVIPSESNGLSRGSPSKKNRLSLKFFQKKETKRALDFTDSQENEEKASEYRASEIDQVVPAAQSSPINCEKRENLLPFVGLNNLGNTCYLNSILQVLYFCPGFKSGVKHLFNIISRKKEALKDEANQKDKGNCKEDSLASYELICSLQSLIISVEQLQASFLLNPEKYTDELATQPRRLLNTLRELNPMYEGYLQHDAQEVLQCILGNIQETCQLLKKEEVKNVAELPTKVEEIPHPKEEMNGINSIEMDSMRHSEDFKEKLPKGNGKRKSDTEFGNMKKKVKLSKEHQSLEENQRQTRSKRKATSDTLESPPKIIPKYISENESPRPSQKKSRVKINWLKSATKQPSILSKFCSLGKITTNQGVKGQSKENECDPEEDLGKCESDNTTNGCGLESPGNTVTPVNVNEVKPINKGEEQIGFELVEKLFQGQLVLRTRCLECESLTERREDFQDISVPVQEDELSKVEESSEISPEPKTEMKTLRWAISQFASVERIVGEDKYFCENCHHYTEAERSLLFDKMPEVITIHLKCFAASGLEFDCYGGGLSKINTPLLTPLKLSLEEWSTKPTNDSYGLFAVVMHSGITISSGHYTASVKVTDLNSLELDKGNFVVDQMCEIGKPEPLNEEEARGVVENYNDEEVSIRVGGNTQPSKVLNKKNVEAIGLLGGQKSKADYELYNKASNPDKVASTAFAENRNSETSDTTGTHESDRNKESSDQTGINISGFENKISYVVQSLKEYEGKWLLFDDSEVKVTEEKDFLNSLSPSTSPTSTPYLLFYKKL
Sequence of Phosphoglycerate kinase, glycosomal (Trypanosoma brucei brucei) (P07378 whole entry, looked up): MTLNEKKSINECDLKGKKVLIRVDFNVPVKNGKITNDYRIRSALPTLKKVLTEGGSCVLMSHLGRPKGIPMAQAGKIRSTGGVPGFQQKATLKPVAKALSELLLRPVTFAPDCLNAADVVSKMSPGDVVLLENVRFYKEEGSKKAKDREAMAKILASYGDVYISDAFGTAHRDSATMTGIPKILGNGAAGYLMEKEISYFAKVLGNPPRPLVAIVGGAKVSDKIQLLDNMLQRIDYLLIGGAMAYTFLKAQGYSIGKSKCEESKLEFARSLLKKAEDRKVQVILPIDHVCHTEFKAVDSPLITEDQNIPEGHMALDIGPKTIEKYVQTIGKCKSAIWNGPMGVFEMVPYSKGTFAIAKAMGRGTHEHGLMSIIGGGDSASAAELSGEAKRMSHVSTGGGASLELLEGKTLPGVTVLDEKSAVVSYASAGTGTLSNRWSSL
Sequence of Arylsulfatase A (Homo sapiens) (P15289 whole entry, looked up): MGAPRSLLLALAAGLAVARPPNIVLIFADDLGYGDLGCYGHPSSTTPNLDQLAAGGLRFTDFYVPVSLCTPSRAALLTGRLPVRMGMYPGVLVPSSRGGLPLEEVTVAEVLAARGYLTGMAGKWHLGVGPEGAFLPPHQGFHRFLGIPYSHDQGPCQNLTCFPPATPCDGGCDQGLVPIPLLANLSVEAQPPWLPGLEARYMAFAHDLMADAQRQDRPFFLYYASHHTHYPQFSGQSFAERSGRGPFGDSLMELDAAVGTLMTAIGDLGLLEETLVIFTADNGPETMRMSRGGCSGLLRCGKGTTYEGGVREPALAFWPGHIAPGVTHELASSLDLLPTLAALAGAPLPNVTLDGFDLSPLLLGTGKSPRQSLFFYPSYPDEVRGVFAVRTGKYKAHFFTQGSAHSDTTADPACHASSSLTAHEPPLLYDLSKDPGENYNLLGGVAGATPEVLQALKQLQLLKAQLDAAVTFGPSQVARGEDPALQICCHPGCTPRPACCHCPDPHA
Sequence of Parathyroid hormone/parathyroid hormone-related peptide receptor (Homo sapiens) (Q03431 whole entry, looked up): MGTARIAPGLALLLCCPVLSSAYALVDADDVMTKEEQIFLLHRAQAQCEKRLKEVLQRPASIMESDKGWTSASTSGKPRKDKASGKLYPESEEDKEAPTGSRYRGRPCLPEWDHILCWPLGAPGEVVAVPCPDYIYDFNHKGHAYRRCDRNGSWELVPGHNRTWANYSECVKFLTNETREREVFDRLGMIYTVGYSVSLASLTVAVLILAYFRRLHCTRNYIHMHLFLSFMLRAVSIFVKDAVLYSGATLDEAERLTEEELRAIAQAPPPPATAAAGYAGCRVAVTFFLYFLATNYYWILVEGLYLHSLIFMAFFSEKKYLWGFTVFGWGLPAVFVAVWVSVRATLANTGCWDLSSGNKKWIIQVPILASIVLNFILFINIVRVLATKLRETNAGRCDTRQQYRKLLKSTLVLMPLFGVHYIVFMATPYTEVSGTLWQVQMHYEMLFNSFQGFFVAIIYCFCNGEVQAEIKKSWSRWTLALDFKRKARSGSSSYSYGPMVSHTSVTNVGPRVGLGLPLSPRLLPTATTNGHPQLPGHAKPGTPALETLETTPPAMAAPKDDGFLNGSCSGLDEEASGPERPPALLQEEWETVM
Sequence of Glucagon-like peptide 1 receptor (Homo sapiens) (P43220 whole entry, looked up): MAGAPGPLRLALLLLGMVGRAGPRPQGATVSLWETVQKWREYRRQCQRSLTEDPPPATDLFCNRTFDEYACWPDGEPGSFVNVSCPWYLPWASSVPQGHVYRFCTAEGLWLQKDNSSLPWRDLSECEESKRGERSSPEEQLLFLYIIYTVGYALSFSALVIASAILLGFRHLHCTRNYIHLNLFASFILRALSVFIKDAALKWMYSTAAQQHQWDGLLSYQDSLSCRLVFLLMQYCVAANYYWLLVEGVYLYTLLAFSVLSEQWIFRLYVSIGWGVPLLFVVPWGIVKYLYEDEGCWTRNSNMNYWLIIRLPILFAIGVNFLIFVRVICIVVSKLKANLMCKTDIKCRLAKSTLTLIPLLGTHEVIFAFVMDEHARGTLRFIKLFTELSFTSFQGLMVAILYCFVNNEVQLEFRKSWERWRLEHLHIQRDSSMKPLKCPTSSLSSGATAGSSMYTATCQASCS
Sequence of Voltage-gated inwardly rectifying potassium channel KCNH2 (Homo sapiens) (Q12809 whole entry, looked up): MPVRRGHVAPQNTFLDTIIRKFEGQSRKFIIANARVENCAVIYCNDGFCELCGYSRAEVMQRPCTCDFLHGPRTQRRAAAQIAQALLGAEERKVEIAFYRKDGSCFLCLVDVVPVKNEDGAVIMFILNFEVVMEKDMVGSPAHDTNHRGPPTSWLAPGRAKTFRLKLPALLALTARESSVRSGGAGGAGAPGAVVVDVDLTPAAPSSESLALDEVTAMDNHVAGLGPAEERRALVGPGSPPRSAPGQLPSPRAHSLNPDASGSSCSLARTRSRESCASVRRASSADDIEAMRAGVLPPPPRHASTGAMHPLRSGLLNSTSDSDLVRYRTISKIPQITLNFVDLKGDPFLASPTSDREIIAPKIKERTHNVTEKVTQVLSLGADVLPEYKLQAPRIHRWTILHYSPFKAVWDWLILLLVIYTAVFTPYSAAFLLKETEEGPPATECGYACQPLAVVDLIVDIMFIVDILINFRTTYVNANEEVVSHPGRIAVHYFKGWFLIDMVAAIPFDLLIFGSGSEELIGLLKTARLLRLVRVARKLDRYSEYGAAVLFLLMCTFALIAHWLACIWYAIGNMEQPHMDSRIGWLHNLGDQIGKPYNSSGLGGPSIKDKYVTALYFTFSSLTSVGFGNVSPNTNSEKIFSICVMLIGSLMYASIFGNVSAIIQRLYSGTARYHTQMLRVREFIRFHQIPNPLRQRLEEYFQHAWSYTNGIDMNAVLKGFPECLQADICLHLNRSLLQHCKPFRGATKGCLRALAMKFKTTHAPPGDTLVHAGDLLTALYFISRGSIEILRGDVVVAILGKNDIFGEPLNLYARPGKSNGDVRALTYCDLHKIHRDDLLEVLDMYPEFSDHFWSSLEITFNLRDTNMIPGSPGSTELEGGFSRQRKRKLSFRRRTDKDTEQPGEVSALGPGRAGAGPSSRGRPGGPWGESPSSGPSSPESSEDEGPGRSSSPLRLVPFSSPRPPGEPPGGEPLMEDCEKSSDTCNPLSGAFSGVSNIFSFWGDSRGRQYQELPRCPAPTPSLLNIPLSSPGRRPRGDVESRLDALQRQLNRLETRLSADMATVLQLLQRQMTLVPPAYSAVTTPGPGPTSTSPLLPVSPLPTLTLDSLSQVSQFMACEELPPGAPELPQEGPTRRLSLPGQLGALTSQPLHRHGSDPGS

In the case of `Nc1c(S(=O)(=O)O)cc(Nc2ccc(Nc3nc(Cl)nc(Nc4ccc(S(=O)(=O)O)cc4)n3)c(S(=O)(=O)O)c2)c2c1C(=O)c1ccccc1C2=O`, the call in assay [1], in assay [2], in assay [7], in assay [8], in [9] and in [11] was inactive. Further, the result in [12], in assay [14], in assay [17], in [18] and in [20] was inactive. Besides, the Potency in assay [3] is 2.39 µM (active); in [4], 5.36 µM (active); in assay [5], 6.31 µM (active); in [10], 26.9 µM (active); in assay [16], 9.27 µM (active); in assay [19], 11.7 µM (active). The Potency in [21] is 44.7 µM (active). The Potency result in assay [6] and in assay [13] was “inactive” in each case. Further, the max response in assay [15] is 27.3%.
